Inconclusive results are not listed. Where a call stands in place of a potency, no number is given. Activity calls are given as the source filed them. Calls follow the shape of the dose curve; as a rule, active = well fitted cell-killing curve with a large enough effect in the repeat runs; inconclusive = weak or mixed curves, or effect the other way; inactive = no such curve, though single readings can be large or run the other way.

These results are taken from PubChem BioAssay (Tox21).
Potency is read from the fitted curve at half-maximal effect.

This assay is described as follows: qHTS assay for identifying genotoxic compounds that show differential cytotoxicity against isogenic chicken DT40 cell lines with known DNA damage response pathways - Rev3 mutant cell line (AID 743014). Also: nearly all actives have a fitted effect of over 55% in size. The following applies: chicken DT40 Rev3-/- viability, CellTiter-Glo, 40 h; series mostly up to 68.4 µM. From the text: National Center for Advancing Translational Sciences [NCATS]
NIH Chemical Genomics Center [NCGC]
U.S. Environmental Protection Agency [EPA]
National Institutes of Environmental Health Sciences [NIEHS]
National Toxicology Program [NTP]
U.S. Food and Drug Administration [FDA]
DNA repair pathways play a critical role in cellular homeostasis by repairing DNA damage induced by endogenous processes and xenobiotics. Isogenic chicken DT40 cell lines deficient in different DNA repair pathways can be used to identify genotoxic compounds and aid in characterizing the nature of the DNA damage induced. Two DNA repair-deficient cell lines with disrupted genes, Rad54/Ku70 or Rev3, were used to screen the Tox21 10K compound library. Possible genotoxicity was based on the presence of a significant increase in cytotoxicity in one or more of the DNA repair-deficient cell lines compared to that observed in the parental DNA repair-proficient cell line. CellTiter Glo viability assay (Promega, Madison, WI) was used to measure cell viability in these cells after compound treatment. This assay includes the data from the Rev3 mutant cell line.
Tox21 Assay Protocol Summary:
300 DT40 mutant cells in 5 uL/well were dispensed into white, solid-bottom 1536-well plates using a Multidrop Combi (ThermoFisher Scientific, Waltham, MA) dispenser. After the assay plates were incubated at 37 C/5% CO2 for approximately 0.5 hour, 23 nL of compounds dissolved in DMSO, positive controls or DMSO only was transferred into the assay plate by a pintool work station (Kalypsys, San Diego, CA). The assay plates were incubated at 37 C/5% CO2 for 40 hours. After 5 uL per well of CellTiter-Glo reagent was added into each well of the assay plates, the plates were incubated for 30 min at room temperature and the luminescence intensity of the plates was measured using a ViewLux (PerkinElmer, Shelton, CT) plate reader.
(In general: In qHTS, concentration-response curves come from the screen itself.)
As for `CS(=O)(=O)Nc1cc2occ(NC=O)c(=O)c2cc1Oc1ccccc1`, the Potency result was “inactive”.

Take `CC(=O)O[C@H]1C[C@@H]2CC[C@@H]3[C@H](CC[C@@]4(C)[C@H]3C[C@H](N3CC[N+](C)(C)CC3)[C@@H]4OC(C)=O)[C@@]2(C)C[C@@H]1N1CC[N+](C)(C)CC1`: the Potency entry is “inactive”.

On to `CCC(=O)NS(=O)(=O)c1ccc(-c2c(-c3ccccc3)noc2C)cc1`, for which the Potency result is “inactive”.

In the case of `CN1CCC(CN2c3ccccc3Sc3ccccc32)C1` (stereo not given), the Potency was 4.22 µM (active).

Consider `CC1(C)S[C@@H]2[C@H](NC(=O)C3(N)CCCCC3)C(=O)N2[C@H]1C(=O)O`, for which the Potency result was “inactive”.

Turning to `CCCCCCCCCCCCCCCC(=O)OCC(COC(=O)CCCCCCCCCCCCCCC)OC(=O)CCCCCCCCCCCCCCC`, the Potency entry is “inactive”.

For the compound `CC(C)(C)NC[C@H](O)COc1ccccc1C1CCCC1`, the Potency was 10.1 µM (active).

`O=C1N=C2SCCN2C(=O)C1Cc1ccc(Cl)cc1` (stereo not given): the Potency result was “inactive”.

For the compound `CC(=O)N[C@@H](CC(=O)N[C@@H](CCC(=O)O)C(=O)O)C(=O)O`, the Potency result was “inactive”.

As for `CC[C@]1(O)CC2CN(CCc3c([nH]c4ccccc34)[C@@](C(=O)OC)(c3cc4c(cc3OC)N(C)[C@H]3[C@@](O)(C(N)=O)[C@H](O)[C@]5(CC)C=CCN6CC[C@]43[C@@H]65)C2)C1` (stereo not given in full), the Potency is 0.0531 µM (active).

For `O=C(OCCO)c1ccccc1O`, the Potency entry is “inactive”.

With `CC(=O)N[C@@H]([C@@H](O)[C@H](O)[C@H](O)CO)[C@@H](O)CC(=O)C(=O)O`, the Potency entry was “inactive”.

Consider `CCN(CC)CCC(=O)N1c2ccccc2Sc2ccc(Cl)cc21`, for which the Potency was 10.6 µM (active).

`NCc1ccccc1CC(=O)N[C@@H]1C(=O)N2C(C(=O)O)=C(CSc3nnnn3CC(=O)O)CS[C@H]12`: the Potency entry was “inactive”.

For the compound `O=C(O)c1cc(O)c2c(c1)[O][Bi][O]2`, the Potency entry was “inactive”.

Regarding `CCCCCC(O)/C=C/C=O` (stereo not given), the Potency entry was “inactive”.

Consider `CC(=O)Oc1cc(C)c(OC(C)=O)c2ccccc12`, for which the Potency was 23.7 µM (active).

In the case of `C=CCCCCCCCCC(=O)OC`, the Potency entry was “inactive”.

In the case of `O=P(O)(O)OC[C@H](O)CO`, the Potency result was “inactive”.

As to `COc1ccc(C2(C#N)CCC(C(=O)O)CC2)cc1OC1CCCC1` (stereo not given), the Potency entry was “inactive”.

For the compound `CC(C)N1CCN(c2ccc(OC[C@H]3CO[C@](Cn4cncn4)(c4ccc(Cl)cc4Cl)O3)cc2)CC1`, the Potency was 5.07 µM (active).

On to `CC(=O)[C@]1(O)Cc2c(O)c3c(c(O)c2[C@@H](O[C@H]2C[C@H](N)[C@H](O)[C@H](C)O2)C1)C(=O)c1c(O)cccc1C3=O`, for which the Potency was 0.0188 µM (active).

Take `CC(=O)O[C@H]1C[C@@]2(C)[C@@H](C[C@@H](O)[C@H]3[C@@]4(C)CC[C@@H](O)[C@@H](C)[C@@H]4CC[C@@]32C)/C1=C(\CCC=C(C)C)C(=O)O`: the Potency entry is “inactive”.

As for `CCC(=O)OCC(=O)[C@@]1(OC(=O)CC)[C@H](C)C[C@H]2[C@@H]3CCC4=CC(=O)C=C[C@]4(C)[C@@]3(F)[C@@H](O)C[C@@]21C`, the Potency is 29.8 µM (active).

As to `CCN(CC)CCC(=O)N1c2ccccc2Sc2ccc(C(F)(F)F)cc21`, the Potency was 10.6 µM (active).

Take `CC(CN(C)C)CN1c2ccccc2S(=O)(=O)c2ccccc21` (stereo not given): the Potency result was “inactive”.

Turning to `O=C(O)c1c(Cl)c(Cl)c(Cl)c(Cl)c1-c1c2cc(I)c(=O)c(I)c-2oc2c(I)c(O)c(I)cc12`, the Potency entry is “inactive”.

As for `NCCCC[C@H](N)C(=O)O`, the Potency entry was “inactive”.

On to `CCN(CC)CCOC(=O)c1ccc(N)cc1Cl`, for which the Potency result was “inactive”.

With `CCCCCCCCCCCCCCCC(=O)OC[C@@H](NC(=O)C(Cl)Cl)[C@H](O)c1ccc([N+](=O)[O-])cc1`, the Potency result was “inactive”.

As to `CC(C)CCC[C@@H](C)[C@H]1CC(=O)C2=C3CC[C@H]4C[C@@H](O)CC[C@]4(C)[C@H]3CC[C@@]21C`, the Potency is 0.298 µM (active).

For the compound `CC(=O)Nc1c(I)c(C(=O)N[C@H]2C(O)O[C@H](CO)[C@@H](O)[C@@H]2O)c(I)c(N(C)C(C)=O)c1I` (stereo not given in full), the Potency result was “inactive”.

On to `NS(=O)(=O)c1cc2c(cc1Cl)NC(Cc1ccccc1)NS2(=O)=O` (stereo not given), for which the Potency entry is “inactive”.

Consider `O=c1[nH]cnc2[nH]cc(CN3CCCCC3)c12`, for which the Potency result is “inactive”.

For the compound `CCCC(CCC)C(N)=O`, the Potency entry was “inactive”.

Turning to `CCC[C@@]1(CCc2ccccc2)CC(O)=C([C@H](CC)c2cccc(NS(=O)(=O)c3ccc(C(F)(F)F)cn3)c2)C(=O)O1`, the Potency entry is “inactive”.

On to `O=C1C(=O)c2ncccc2-c2cccnc21`, for which the Potency was 8.41 µM (active).

Turning to `CCC(=O)c1ccc2c(c1)N(CCCN1CCN(CCO)CC1)c1ccccc1S2`, the Potency is 2.66 µM (active).

Regarding `CN1c2cc(O)c(N=NC(N)=O)cc2CC1S(=O)(=O)O` (stereo not given), the Potency result was “inactive”.

For the compound `CCCCCCCCCCCCCCCCCC(=O)OCC(C)O` (stereo not given), the Potency entry is “inactive”.
